Experimental data: PubChem BioAssay
Active and inactive are the calls of the source.

Experiments:
[1] = test system: Plasmodium falciparum Sir2 (PF13_0152, Sir2A); test: pfSir2 binders on small-molecule microarrays, primary screen, biochemical, small-molecule microarray, 635 nm fluorescence (AID 1098); conditions: small-molecule microarray binding, fluorescence 635 nm; higher = more signal;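 further: score merges spot fluorescence intensity with its signal-to-noise ratio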
[2] = small-molecule microarray binders of probe aDKK1, primary screen, biochemical, biotinylated probe, 635/667 nm fluorescence (AID 1099); conditions: higher = more signal;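 further: score merges 667nm spot fluorescence with signal to noise across triplicate slides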
[3] = small-molecule microarray binders of probe aCHRDL2, primary screen, biochemical, biotinylated probe, 635/667 nm fluorescence (AID 1100); conditions: higher = more signal
[4] = splicing luciferase reporter signal modulators, primary screen, spliceosome inhibition project, cell-based, HEK293, splice +/- reporter (AID 1101); conditions: luminescence, 24 h, higher = more signal, called active from +8 up or from −8 down;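 further: HEK293 cells carrying a splicing-competent luciferase reporter gene; test concentration not given here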
[5] = biological target: Fibroblast growth factor 10 (Homo sapiens) (UniProt O15520); test: FGF10 binders on small-molecule microarrays, primary screen, biochemical, small-molecule microarray, 635 nm fluorescence (AID 1102); conditions: FGF10 binding, fluorescence 635 nm, higher = more signal
Fibroblast growth factor 10 (Homo sapiens), sequence (O15520 whole entry, looked up): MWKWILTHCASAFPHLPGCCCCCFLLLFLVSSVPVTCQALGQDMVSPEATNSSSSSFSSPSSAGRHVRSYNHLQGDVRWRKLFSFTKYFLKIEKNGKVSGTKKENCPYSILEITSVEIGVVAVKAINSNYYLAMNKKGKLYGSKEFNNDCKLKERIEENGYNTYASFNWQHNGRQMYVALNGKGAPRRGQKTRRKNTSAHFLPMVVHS

[6] = test system: glycogen synthase kinase-3 (GSK3A per assay name; protocol says GSK3B); test: GSK3 binders on small-molecule microarrays, primary screen, biochemical, small-molecule microarray, 635 nm fluorescence, GSK3A (AID 1103); conditions: small-molecule microarray binding, fluorescence 635 nm; higher = more signal; further: the record names both GSK3A and GSK3B
[7] = biological target: Epidermal growth factor receptor (Homo sapiens) (UniProt P00533); test: EGFR binders on small-molecule microarrays, primary screen, biochemical, small-molecule microarray, 635 nm fluorescence (AID 1104); conditions: EGFR binding, higher = more signal;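 further: score merges 667 nm emission intensity with spot signal to noise over triplicate slides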
Epidermal growth factor receptor (Homo sapiens), sequence (P00533 whole entry, looked up): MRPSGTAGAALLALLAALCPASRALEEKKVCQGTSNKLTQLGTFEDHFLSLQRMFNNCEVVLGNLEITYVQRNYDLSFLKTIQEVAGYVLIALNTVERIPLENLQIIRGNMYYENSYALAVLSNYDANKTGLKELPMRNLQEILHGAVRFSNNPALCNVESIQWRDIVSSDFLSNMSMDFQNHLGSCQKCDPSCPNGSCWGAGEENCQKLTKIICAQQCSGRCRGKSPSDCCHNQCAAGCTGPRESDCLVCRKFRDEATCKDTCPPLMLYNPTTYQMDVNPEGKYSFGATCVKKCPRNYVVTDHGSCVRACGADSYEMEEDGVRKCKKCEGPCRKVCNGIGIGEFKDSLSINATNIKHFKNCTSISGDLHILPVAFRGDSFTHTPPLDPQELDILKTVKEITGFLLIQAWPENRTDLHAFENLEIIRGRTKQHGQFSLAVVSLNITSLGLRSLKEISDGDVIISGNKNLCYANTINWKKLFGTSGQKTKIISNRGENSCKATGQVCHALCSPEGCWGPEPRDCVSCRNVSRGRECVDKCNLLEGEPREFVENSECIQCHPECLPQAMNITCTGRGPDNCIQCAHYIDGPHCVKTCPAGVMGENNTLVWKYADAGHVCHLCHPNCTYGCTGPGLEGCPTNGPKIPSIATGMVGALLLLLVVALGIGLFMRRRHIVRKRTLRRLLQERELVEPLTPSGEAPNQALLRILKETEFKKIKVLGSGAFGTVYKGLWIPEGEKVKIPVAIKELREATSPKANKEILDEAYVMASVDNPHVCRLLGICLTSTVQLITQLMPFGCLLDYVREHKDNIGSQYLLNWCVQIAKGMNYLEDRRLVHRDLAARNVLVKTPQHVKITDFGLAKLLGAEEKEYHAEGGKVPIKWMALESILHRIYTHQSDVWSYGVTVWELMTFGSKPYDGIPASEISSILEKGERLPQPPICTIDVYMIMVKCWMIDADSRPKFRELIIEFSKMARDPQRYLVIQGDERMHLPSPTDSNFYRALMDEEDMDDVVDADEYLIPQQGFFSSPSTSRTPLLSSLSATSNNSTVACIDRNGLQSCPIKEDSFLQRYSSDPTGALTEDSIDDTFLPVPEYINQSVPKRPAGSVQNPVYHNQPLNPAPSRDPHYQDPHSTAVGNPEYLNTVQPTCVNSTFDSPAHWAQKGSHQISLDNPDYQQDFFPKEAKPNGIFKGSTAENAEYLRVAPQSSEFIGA

[8] = biological target: Follistatin-related protein 3 (Homo sapiens) (UniProt O95633); test: FSTL3 binders on small-molecule microarrays, primary screen, biochemical, small-molecule microarray, 635 nm fluorescence (AID 1105); conditions: FSTL3 binding, higher = more signal;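 further: score merges emission near 667 nm and signal to noise per printed spot across three slides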
Follistatin-related protein 3 (Homo sapiens), sequence (O95633 whole entry, looked up): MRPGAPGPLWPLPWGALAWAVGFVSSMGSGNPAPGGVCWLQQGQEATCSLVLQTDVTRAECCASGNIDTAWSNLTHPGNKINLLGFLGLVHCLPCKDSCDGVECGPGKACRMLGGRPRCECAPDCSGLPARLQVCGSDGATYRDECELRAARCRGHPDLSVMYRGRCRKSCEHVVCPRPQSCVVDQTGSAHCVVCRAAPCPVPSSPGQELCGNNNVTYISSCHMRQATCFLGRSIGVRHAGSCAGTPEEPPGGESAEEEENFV

[9] = biological target: Dickkopf-related protein 1 (Homo sapiens) (UniProt O94907); test: DKK1 binders on small-molecule microarrays, primary screen, biochemical, small-molecule microarray, 635 nm fluorescence scan (AID 1106); conditions: DKK1 binding, higher = more signal;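 further: score merges emission near 667 nm with signal to noise over three replicate slides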
Dickkopf-related protein 1 (Homo sapiens), sequence (O94907 whole entry, looked up): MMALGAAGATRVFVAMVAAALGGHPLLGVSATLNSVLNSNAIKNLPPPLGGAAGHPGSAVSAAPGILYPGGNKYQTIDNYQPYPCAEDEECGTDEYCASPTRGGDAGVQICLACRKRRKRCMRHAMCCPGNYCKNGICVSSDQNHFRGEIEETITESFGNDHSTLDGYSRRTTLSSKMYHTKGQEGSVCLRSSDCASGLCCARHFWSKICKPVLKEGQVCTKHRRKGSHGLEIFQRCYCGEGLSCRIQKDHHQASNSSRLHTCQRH

[10] = test system: Inhibin beta A chain (activin A); test: INHBA (activin A) binders on microarrays, primary screen, biochemical, small-molecule microarray, 635 nm fluorescence scan (AID 1107); conditions: small-molecule microarray binding, higher = more signal;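 further: mouse activin A protein probed at 4.33 µg/mL on printed slides; score merges bound-protein fluorescence near 667 nm with spot signal-to-noise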
[11] = test system: Human papillomavirus type 1a protein E7 (residues 44-93); test: HPV1a E7 fragment binders on microarrays, primary screen, biochemical, small-molecule microarray, residues 44-93, 635 nm fluorescence (AID 1108); conditions: small-molecule microarray binding, fluorescence 635 nm; higher = more signal;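 further: E7 fragment applied at 1 µg/mL in TBST for 1 h at 4 C; score combines spot fluorescence with its signal to noise ratio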
[12] = modulators of HCV replicon luciferase signal, primary screen, HCV replication inhibitor project, Huh7 cells, luciferase reporter (AID 1109); conditions: 48 h, higher = more signal;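 further: huh7 hepatoma cells harbouring a luciferase neomycin HCV replicon reporter; luciferase luminescence as measure of HCV replicon replication; test concentration not given here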
[13] = biological target: Left-right determination factor 2 (Homo sapiens) (UniProt O00292); test: LEFTY2 binders on small-molecule microarrays, primary screen, biochemical, small-molecule microarray, 635 nm fluorescence scan (AID 1110); conditions: LEFTY2 binding, higher = more signal
Left-right determination factor 2 (Homo sapiens), sequence (O00292 whole entry, looked up): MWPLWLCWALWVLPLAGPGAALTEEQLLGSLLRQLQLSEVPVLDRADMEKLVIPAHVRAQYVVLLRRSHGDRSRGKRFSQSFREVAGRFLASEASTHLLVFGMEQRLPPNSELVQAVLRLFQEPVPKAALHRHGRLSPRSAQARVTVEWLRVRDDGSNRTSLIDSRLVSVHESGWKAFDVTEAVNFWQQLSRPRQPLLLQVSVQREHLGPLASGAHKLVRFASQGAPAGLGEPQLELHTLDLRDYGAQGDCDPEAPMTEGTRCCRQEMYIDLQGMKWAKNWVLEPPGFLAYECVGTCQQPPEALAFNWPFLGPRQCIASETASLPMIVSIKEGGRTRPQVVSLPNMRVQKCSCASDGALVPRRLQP

[14] = biological target: Calmodulin-1 (Homo sapiens) (UniProt P0DP23); test: CALM1 binders on microarrays, EGTA buffer, profiling panel, biochemical, small-molecule microarray, Cy5-labelled CALM1 (AID 1111); conditions: Cy5-CALM1 binding fluorescence, higher = more signal;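 further: labelled calmodulin applied in Tris saline Tween buffer holding calcium plus EGTA and DTT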
[15] = biological target: Calmodulin-1 (Homo sapiens) (UniProt P0DP23); test: calcium-bound CALM1 binders on microarrays, profiling panel, artefact control for SMM control-protein annotation, biochemical, small-molecule microarray, Cy5-labelled CALM1, plus calcium (AID 1112); conditions: Cy5-CALM1 binding fluorescence, higher = more signal;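 further: score merges spot fluorescence with signal to noise from triplicate slides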
[16] = small-molecule microarray binders of probe aWnt5a, primary screen, biochemical, biotinylated probe, 635/667 nm fluorescence (AID 1113); conditions: higher = more signal;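 further: score merges 667 nm fluorescence intensity with signal-to-noise per printed feature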
[17] = small-molecule microarray binders of probe aShh, primary screen, biochemical, biotinylated probe, 635/667 nm fluorescence (AID 1114); conditions: higher = more signal;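 further: probe is biotin-labelled aShh protein from a stem cell growth factor screen; measures binding of labelled protein to compounds printed on the slide; score merges feature fluorescence at 667 nm with signal-to-noise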
[18] = small-molecule microarray binders of probe aNog, primary screen, biochemical, biotinylated probe, 635/667 nm fluorescence (AID 1115); conditions: higher = more signal;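 further: probe is biotinylated aNog protein used at 0.15 µg/mL for 1 h at 4 C; z-score combines 667 nm fluorescence of each spot with its signal to noise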
[19] = biological target: Torsin-1A-interacting protein 1 (Homo sapiens) (UniProt Q5JTV8); test: LAP1 binders from COS7 cell lysate, primary screen, small-molecule microarray, 635/667 nm fluorescence (AID 1116); conditions: COS7-hLAP1 lysate binding, 635 nm fluorescence, higher = more signal
Torsin-1A-interacting protein 1 (Homo sapiens), sequence (Q5JTV8 whole entry, looked up): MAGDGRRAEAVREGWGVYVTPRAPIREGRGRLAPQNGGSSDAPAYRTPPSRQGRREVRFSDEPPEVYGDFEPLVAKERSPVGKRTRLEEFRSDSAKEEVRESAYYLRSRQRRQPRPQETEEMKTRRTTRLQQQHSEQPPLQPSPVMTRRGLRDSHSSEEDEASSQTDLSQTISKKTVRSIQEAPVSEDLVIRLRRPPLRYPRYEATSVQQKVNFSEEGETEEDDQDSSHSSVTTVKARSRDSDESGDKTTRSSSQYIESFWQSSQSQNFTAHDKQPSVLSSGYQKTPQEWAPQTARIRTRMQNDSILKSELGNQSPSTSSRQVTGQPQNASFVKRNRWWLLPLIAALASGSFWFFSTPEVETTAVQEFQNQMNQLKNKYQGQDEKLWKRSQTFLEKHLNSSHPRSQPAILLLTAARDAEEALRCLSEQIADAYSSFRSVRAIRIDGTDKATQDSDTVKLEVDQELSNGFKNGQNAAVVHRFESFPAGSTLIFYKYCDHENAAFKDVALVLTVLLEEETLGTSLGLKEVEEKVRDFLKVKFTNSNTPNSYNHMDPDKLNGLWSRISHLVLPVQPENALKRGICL

[20] = biological target: Alpha-bungarotoxin (Bungarus multicinctus) (UniProt P60615); test: alpha-bungarotoxin binders on microarray, profiling panel, artefact control for SMM control protein annotation, biochemical, small-molecule microarray, Alexa647 label, 635/667 nm fluorescence (AID 1117); conditions: alpha-BTX-A647 binding fluorescence, higher = more signal
Alpha-bungarotoxin (Bungarus multicinctus), sequence (P60615 whole entry, looked up): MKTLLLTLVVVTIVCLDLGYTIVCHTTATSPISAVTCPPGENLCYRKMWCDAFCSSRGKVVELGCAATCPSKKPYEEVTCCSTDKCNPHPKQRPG

Row | Structure (SMILES) | composite z-score [1] | composite z-score [2] | composite z-score [3] | z-score [4] | composite z-score [5] | composite z-score [6] | composite z-score [7] | composite z-score [8] | composite z-score [9] | composite z-score [10] | composite z-score [11] | z-score [12] | composite z-score [13] | composite z-score [14] | composite z-score [15] | composite z-score [16] | composite z-score [17] | composite z-score [18] | composite z-score [19] | composite z-score [20]
1 | CN1C(=O)C2C=CC(C(O)c3cccc4ccccc34)N(NC(=O)OC(C)(C)C)C2C1=O (stereo not given) | 1.37 | 1.33 | 1.43 | 2.35 (inactive) | 0.373 | 1.03 | -0.0459 | 0.85 | -0.123 | 0.844 | 1.28 | -0.602 | -0.22 | 2.49 | 1.43 | -0.0512 | -0.0813 | -0.125 | 2.66 | 1.19
2 | Cc1ccc(S[C@]2(C(=O)NCCN3CCOCC3)CC(=O)N(C3Cc4ccccc4C3)[C@@H]2c2ccc(CO)cc2)cc1 | 1.48 | 0.0662 | 0.64 | -0.0221 (inactive) | -0.644 | -1.2 | -1 | -0.804 | -0.866 | 0.345 | 1.36 | -1.56 | -1.59 | -0.482 | -0.399 | -0.0425 | -0.181 | 0.775 | 0.143 | 0.0451
3 | O=C1C2C=CC(C(O)c3cccc4ccccc34)N(Nc3ccccc3)C2C(=O)N1c1ccccc1 (stereo not given) | 1.54 | 1.33 | 0.945 | -0.272 (inactive) | 1.09 | 1.28 | 0.346 | 1.43 | 0.0156 | 1.15 | 1.38 | -1.29 | 0.321 | 0.972 | -0.8 | 0.0725 | 0.424 | 1.05 | 0.759 | 2.06
4 | C=C(/C(=C/C[C@@H](OC(C)=O)c1ccccc1OCCO)c1cnc2ccccc2c1)C(C)C | 0.85 | -0.0495 | 0.168 | -0.333 (inactive) | 1.22 | 0.312 | 0.038 | 1.15 | 0.331 | 1.7 | 0.0976 | -1.61 | 0.0798 | -0.353 | -0.236 | 0.122 | 0.0328 | 0.291 | 0.148 | 1.01
5 | COC(=O)[C@@]1(Cc2ccc(OC)cc2)[C@H]2c3cc(C(=O)N(C)C)n(Cc4cc(C)n(C)n4)c3C[C@H]2CN1C(=O)c1ccccc1 | 1.07 | 0.383 | 0.433 | -1.03 (inactive) | 1.43 | 0.902 | -0.232 | -0.0771 | -0.382 | 0.79 | 1.52 | -0.952 | -0.198 | 0.239 | 0.529 | 0.596 | 0.964 | 1.11 | 1.2 | -0.329
6 | COc1cccc(C[C@H]2C[C@@H](CO[Si](C(C)C)(C(C)C)C(C)C)N3C(=O)[C@]4(C(C)=O)O[C@]23[C@H]2C(=O)N(C)C(=O)[C@H]24)c1 | 0.817 | -0.0616 | -0.463 | -1.29 (inactive) | 0.759 | 1.02 | 0.468 | 1.09 | 0.53 | -0.254 | 1.01 | -3.15 | 0.717 | 0.293 | -0.23 | -0.0721 | 0.138 | -0.158 | 0.102 | 0.866
7 | CC(C)C[C@@H]1NC(=O)[C@@H]2C[C@H](C(=O)NCc3ccc(F)cc3)[C@H](c3ccc(O)cc3)N2C1=O | 1.03 | 0.0289 | -0.0756 | -0.295 (inactive) | 0.807 | 0.819 | 0.116 | 0.111 | 0.284 | -0.445 | 1.11 | -0.738 | 0.1 | 1.35 | -0.166 | -0.147 | 0.191 | -0.319 | 1.03 | 0.896
8 | CCN(CC)c1ccc(N2CC=CC34O[C@@H]5/C=C\CCCOC(=O)C5[C@H]3C(=O)N(CCCCCCO)[C@@H]4C2=O)cc1 (stereo not given in full) | 1.96 | -0.202 | 0.733 | -1.13 (inactive) | -0.983 | -0.521 | -1.4 | -0.76 | -1.82 | 0.751 | -0.117 | 0.444 | -1.76 | -1.18 | -1.05 | -0.139 | 0.147 | -0.0439 | 1.26 | -0.855
9 | O=C1OCCC=C[C@H]2OC34C=CCN(Cn5nnc6ccccc65)C(=O)[C@H]3N(CCCCCO)C(=O)[C@@H]4C12 (stereo not given in full) | 1.18 | -0.181 | 0.311 | 0.227 (inactive) | -0.691 | -0.368 | -0.97 | -1.09 | -0.925 | 0.0469 | -0.473 | 0.204 | -0.511 | -0.212 | 0.106 | -0.101 | -0.0769 | 0.0599 | -1.1 | -1.09
10 | CN(C)C(=O)[C@]1(Cc2ccccc2N=[N+]=[N-])N=C(c2ccc(OCCCO)cc2)O[C@@H]1c1ccccc1CN=[N+]=[N-] | 0.43 | 0.189 | 0.279 | -0.891 (inactive) | 1.38 | 1.32 | 0.243 | 1.3 | 0.825 | 0.764 | 1.42 | -2.55 | 0.234 | 0.668 | 0.271 | 0.0559 | 0.13 | -0.488 | 0.939 | 0.564
